The results in this text go back to PubChem BioAssay (NCI).

Among the test systems are DU-145 prostate; MALME-3M melanoma; MDA-MB-231 breast; RXF 393 renal; SF-268 CNS; SF-295 CNS; SF-539 CNS; UACC-257 melanoma; HCT-15 colon; HT29 colon; SNB-75 CNS; SNB-19 CNS; PC-3 prostate; SK-MEL-5 melanoma; UACC-62 melanoma; LOX IMVI melanoma; SK-MEL-28 melanoma; M14 melanoma; U251 CNS.
Common to all, as to test: NCI-60 one-dose screen, 48 h (100 = growth as untreated, 0 = no growth, -100 = all killed)
Common to all, as to details: 10 µM unless noted

Structures are written as SMILES. About 83,000 compounds went through this panel and 20% of them were active in at least one assay; those are over-represented in the sample as a whole.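 Method: cells in 96-well plates; compound added at one concentration; 48 h incubation; percent growth measured; values under 10 scored active.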 Values without a mark were called inactive. Calls of active or inactive are those of the source.

For `O=C1C(Cl)=C(Cl)C(=O)c2c1nc1n2CCCC1`, the growth is 96.9% with DU-145 prostate; 73.2% with MALME-3M melanoma; 96.2% in the experiment with MDA-MB-231 breast; 99.5% in the experiment with RXF 393 renal; 95.9% with SF-268 CNS; 100% with SF-295 CNS. The growth in the experiment with SF-539 CNS is 99.9%; in the experiment with UACC-257 melanoma it was 96%; with HCT-15 colon, 103%; in the experiment on HT29 colon, 99.7%; in the experiment with SNB-75 CNS, 126%; in the experiment on SNB-19 CNS it was 96.4%. Also, the growth is 88.5% with PC-3 prostate; 98.8% with SK-MEL-5 melanoma; 93.7% with UACC-62 melanoma; 85.8% in the experiment with LOX IMVI melanoma; 113% with SK-MEL-28 melanoma.
For the molecule `Nc1nc(-c2ccc(F)cc2)cc(-c2cnn(-c3ccccc3)n2)n1`, the growth is 104% in the experiment on DU-145 prostate; 124% in the experiment with MALME-3M melanoma; 102% with MDA-MB-231 breast; 97.4% in the experiment with RXF 393 renal; 98.8% in the experiment with SF-268 CNS; 107% in the experiment with SF-295 CNS. The growth with SF-539 CNS was 106%; in the experiment on UACC-257 melanoma, 95.8%; in the experiment on M14 melanoma, 117%; in the experiment on HCT-15 colon it was 95.4%; in the experiment on HT29 colon it was 93.5%; in the experiment with SNB-75 CNS it was 100%. Also, the growth was 104% with SNB-19 CNS; 114% with PC-3 prostate; 104% in the experiment with SK-MEL-5 melanoma; 91.1% with UACC-62 melanoma; 97.2% in the experiment on LOX IMVI melanoma; 107% in the experiment with SK-MEL-28 melanoma.
`CC[C@H](Nc1nc(N)nc(C)c1C#N)c1nc2cccc(NCc3ccc(C(=O)NO)cc3)c2c(=O)n1-c1ccccc1`: the growth is 17.2% in the experiment on DU-145 prostate; 21.5% in the experiment on MALME-3M melanoma; 7.58% (active) with MDA-MB-231 breast; -21.7% (active) in the experiment with RXF 393 renal; 9.63% (active) in the experiment on SF-268 CNS; -3.97% (active) with SF-295 CNS. In addition, the growth is -18.8% (active) in the experiment with SF-539 CNS; 0.817% (active) with UACC-257 melanoma; 0.234% (active) with M14 melanoma; 38.7% in the experiment on HCT-15 colon; 3.55% (active) in the experiment on HT29 colon; 14.3% in the experiment with SNB-75 CNS. Moreover, the growth with SNB-19 CNS was 7.28% (active); in the experiment with PC-3 prostate it was 5.79% (active); with SK-MEL-5 melanoma, -13.2% (active); in the experiment with UACC-62 melanoma, -28.6% (active); in the experiment on LOX IMVI melanoma, -52.6% (active); in the experiment on SK-MEL-28 melanoma it was -0.295% (active).
On to `CSc1nc(NCCCNc2ccnc3cc(Cl)ccc23)cc(-c2ccccc2)n1`, for which the growth in the experiment on DU-145 prostate is 81.3%; in the experiment with MALME-3M melanoma, 56.9%; in the experiment on MDA-MB-231 breast, 45.4%; in the experiment with RXF 393 renal, 60.9%; in the experiment on SF-268 CNS, 67.9%; in the experiment with SF-295 CNS it was 56.9%. Also, the growth in the experiment with UACC-257 melanoma is 68.1%; with M14 melanoma it was -42.5% (active); in the experiment on HCT-15 colon, 46.2%; with HT29 colon, 9.09% (active); in the experiment on SNB-75 CNS, 56.9%; in the experiment on SNB-19 CNS it was 91.9%. Also, the growth in the experiment with PC-3 prostate is 59.9%; with SK-MEL-5 melanoma, 52.6%; in the experiment on UACC-62 melanoma it was 91%; in the experiment with LOX IMVI melanoma it was 31.2%; in the experiment with SK-MEL-28 melanoma it was -52.2% (active).
Consider `CC[C@H](Nc1cc(C)nc(N)n1)c1nc2cccc(NCc3ccc(C(=O)NO)cc3)c2c(=O)n1-c1ccccc1`, for which the growth in the experiment on DU-145 prostate was 36.4%; in the experiment with MALME-3M melanoma it was 37.6%; in the experiment on MDA-MB-231 breast, 0.273% (active); in the experiment on RXF 393 renal, -6% (active); in the experiment with SF-268 CNS, 27.6%; in the experiment with SF-295 CNS, 64.2%. Besides, the growth with SF-539 CNS is -20.6% (active); in the experiment on UACC-257 melanoma, 12.3%; in the experiment with M14 melanoma, 16.3%; in the experiment with HCT-15 colon, 92.5%; in the experiment on HT29 colon it was 10.2%; in the experiment with SNB-75 CNS it was 15.7%. The growth with SNB-19 CNS is -40.3% (active); in the experiment on PC-3 prostate, 12.4%; in the experiment with SK-MEL-5 melanoma, 30%; with UACC-62 melanoma it was 9.65% (active); in the experiment on LOX IMVI melanoma, -57.9% (active); in the experiment with SK-MEL-28 melanoma, 5.53% (active).
With `CC1=N/C(=C\c2cccc(Br)c2)C(=O)O1`, the growth was 109% in the experiment with DU-145 prostate; 98.8% in the experiment on MALME-3M melanoma; 105% with MDA-MB-231 breast; 112% in the experiment on RXF 393 renal; 98.6% with SF-268 CNS; 108% in the experiment on SF-295 CNS. The growth in the experiment on SF-539 CNS is 115%; with UACC-257 melanoma, 80.6%; with M14 melanoma it was 104%; in the experiment on HCT-15 colon, 104%; with HT29 colon, 108%; in the experiment on SNB-75 CNS it was 97.7%. Besides, the growth is 105% in the experiment on SNB-19 CNS; 101% in the experiment on PC-3 prostate; 100% in the experiment with SK-MEL-5 melanoma; 104% in the experiment on UACC-62 melanoma; 100% in the experiment on LOX IMVI melanoma; 114% in the experiment on SK-MEL-28 melanoma.
In the case of `COc1c2ccccc2c(OC)c2[nH]c(=O)ccc12`, the growth was -95.1% (active) in the experiment on DU-145 prostate; -63.2% (active) with MALME-3M melanoma; 69.4% in the experiment with MDA-MB-231 breast; 91.3% with RXF 393 renal; 64.4% in the experiment on SF-268 CNS; -21.4% (active) in the experiment on SF-295 CNS. Moreover, the growth is 40.8% with UACC-257 melanoma; 22.1% in the experiment on HCT-15 colon; 46.6% in the experiment on HT29 colon; -21.3% (active) in the experiment with SNB-75 CNS; 12.2% with SNB-19 CNS; 28.4% with U251 CNS. Also, the growth in the experiment with PC-3 prostate was 67%; in the experiment with SK-MEL-5 melanoma, -96.7% (active); in the experiment with UACC-62 melanoma it was -6.37% (active); in the experiment with LOX IMVI melanoma, 12.1%; in the experiment on SK-MEL-28 melanoma, 25.4%.
For the molecule `CCOC(=O)C(CC)n1c(=O)c2cc(OC)c(OC)cc2c2cnc3[nH]ccc3c21` (configuration not stated), the growth in the experiment with DU-145 prostate is 78.5%; in the experiment with MALME-3M melanoma it was 98.9%; with MDA-MB-231 breast, 70.5%; in the experiment with RXF 393 renal, 34.5%; in the experiment on SF-268 CNS, 67.4%; with SF-295 CNS it was 65%. For the same molecule, the growth in the experiment with SF-539 CNS is 66.3%; with UACC-257 melanoma, 97.5%; with M14 melanoma, 88.5%; in the experiment on HCT-15 colon, 75%; with HT29 colon, 76.9%; with SNB-75 CNS it was 45.3%. For the same molecule, the growth was 90.8% in the experiment on SNB-19 CNS; 57.1% with PC-3 prostate; 80.9% in the experiment with SK-MEL-5 melanoma; 63.2% in the experiment with UACC-62 melanoma; 44.8% in the experiment on LOX IMVI melanoma; 90.7% in the experiment on SK-MEL-28 melanoma.
`Cn1cc(-c2ccc(-c3cn(C)c4ncccc34)[nH]2)c2cccnc21`: the growth in the experiment on DU-145 prostate was 94.2%; in the experiment on MALME-3M melanoma, 86.5%; with MDA-MB-231 breast, 63.8%; with RXF 393 renal it was 10.6%; in the experiment on SF-268 CNS, 45.9%; in the experiment with SF-295 CNS, 86.3%. The growth in the experiment on UACC-257 melanoma was 64.6%; in the experiment on M14 melanoma it was 76.2%; in the experiment on HCT-15 colon, 50.4%; in the experiment with HT29 colon, 97.6%; in the experiment on SNB-75 CNS, 59.7%; in the experiment with SNB-19 CNS, 76%. Besides, the growth with U251 CNS is -44.1% (active); in the experiment on PC-3 prostate it was -29.9% (active); with SK-MEL-5 melanoma, 9.47% (active); in the experiment on UACC-62 melanoma it was -4.05% (active); with LOX IMVI melanoma it was 21.8%; with SK-MEL-28 melanoma, 84.8%.
Take `O=C(CO[N+](=O)[O-])Nc1ccc(C(=O)/C=C/c2ccc(Cl)cc2)cc1`: the growth was 79.9% with DU-145 prostate; 79.1% in the experiment on MALME-3M melanoma; 55% with MDA-MB-231 breast; 72.5% in the experiment with RXF 393 renal; 44.9% with SF-268 CNS; 105% in the experiment on SF-295 CNS. Moreover, the growth is 61.2% in the experiment on UACC-257 melanoma; 58.9% in the experiment on HCT-15 colon; -23.4% (active) with HT29 colon; 69.7% in the experiment with SNB-75 CNS; 87.9% in the experiment with SNB-19 CNS; 14.9% in the experiment on U251 CNS. In addition, the growth is 27.6% with PC-3 prostate; 54.5% in the experiment on SK-MEL-5 melanoma; 49.2% in the experiment on UACC-62 melanoma; -60.9% (active) in the experiment with LOX IMVI melanoma; 86.8% with SK-MEL-28 melanoma.
Take `COc1ccc2[nH]c(=O)c(/C=C/C(=O)c3ccc(Nc4nccc(-c5ccc6ccccc6c5)n4)cc3)cc2c1`: the growth with DU-145 prostate was 99.9%; in the experiment on MALME-3M melanoma it was 101%; with MDA-MB-231 breast, 96.2%; with RXF 393 renal it was 102%; with SF-268 CNS, 94.9%; in the experiment on SF-295 CNS it was 101%. Further, the growth in the experiment on SF-539 CNS was 101%; with UACC-257 melanoma, 95.2%; in the experiment with M14 melanoma it was 101%; with HCT-15 colon, 110%; with HT29 colon, 102%; in the experiment with SNB-75 CNS, 95.7%. The growth in the experiment on SNB-19 CNS is 91.9%; in the experiment on PC-3 prostate it was 98.2%; with SK-MEL-5 melanoma it was 101%; in the experiment with UACC-62 melanoma, 88.7%; in the experiment with LOX IMVI melanoma, 100%; in the experiment with SK-MEL-28 melanoma, 108%.
On to `COc1cc2cc(COc3nccc(-c4ccc(Cl)cc4)n3)c(=O)[nH]c2cc1OC`, for which the growth with DU-145 prostate was 81.4%; in the experiment with MALME-3M melanoma, 45.7%; with MDA-MB-231 breast, 55.1%; in the experiment on RXF 393 renal it was 61.9%; with SF-268 CNS, 80.1%; with SF-295 CNS it was 97.6%. Besides, the growth was 67.9% in the experiment with SF-539 CNS; 98% in the experiment with UACC-257 melanoma; -27.4% (active) with M14 melanoma; 63.6% with HCT-15 colon; -7.34% (active) with HT29 colon; 91.6% with SNB-75 CNS. For the same molecule, the growth with SNB-19 CNS is 77.1%; with PC-3 prostate, 71.4%; with SK-MEL-5 melanoma, 77.2%; in the experiment on UACC-62 melanoma it was 92.3%; with LOX IMVI melanoma, 54.7%; in the experiment with SK-MEL-28 melanoma it was 40.3%.
